HepG2 viability: kills HepG2 cells in TGF-b inhibitor counter-screen; HepG2 CAGA-GFP viability, ATP luminescence, 18 h; Potency, µM (top dose mostly 46.1 µM), for the others: at the highest dose activity change, negative = cytotoxicity, most hits filed as cytotoxic; 410,000 compounds, 0.76% hits; AID 588856
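CellTiter-Glo luminescence gave cytotoxicity after 18 hours at 37 degrees C. The cells were HepG2 CAGA-GFP in 1% FBS DMEM, stimulated with 500 pg/mL TGF-beta after compound addition. %Activity was normalised to no-cell wells (complete cell-killing) and DMSO (no toxicity), and curves were fitted and classified.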
ATXN2 expr inh: ATXN2 expression inhibition; Potency, µM (top dose mostly 57 µM), for the others: at the highest dose activity change, negative = inhibition, actives largely listed as inhibitors; 360,000 compounds, 0.72% hits; HEK-293 ATXN2-luciferase reporter, luminescence, 24 h; AID 1745845; further: on the % scale 0 is the no-effect control and ±100 the full control effect; nearly all actives have a fitted effect of over 55% in size
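ATXN2-luciferase reporter cells (luciferase flanked by upstream and downstream ATXN2 gene portions) were treated 24 h at 37 °C with compounds at up to 57 uM. SteadyGlo luminescence gave expression; GF-AFC fluorescence gave viability.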
TDP1 cell CPT: DT40-hTDP1 cell growth loss with CPT; chicken DT40 Tdp1-/-;hTDP1 cells + 20 nM CPT, ATP luminescence, 48 h; Potency, µM (series often up to 46.2 µM), inactives show at the top dose activity change, negative = growth inhibition, hits mostly inhibitors; 420,000 compounds, 12% hits; further: on the % scale 0 is the no-effect control and ±100 the full control effect; nearly all actives have a fitted effect of over 55% in size
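Cell growth measured by CellTiter-Glo luminescence after a minimum 48 h, 37 C compound exposure with 20 nM CPT in Tdp1-knockout DT40 cells stably expressing hTDP1, seeded 400/well; qHTS titration format.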
TGFb SMAD3 inh: inhibitors of TGF-b signaling; Potency, µM (top dose mostly 46.1 µM), inactives show at the top dose activity, negative = inhibition, actives largely listed as inhibitors; 410,000 compounds, 1.2% hits; AID 588855; HepG2 CAGA-GFP TGF-b/SMAD3 reporter, GFP fluorescence, 18 h; TGF-beta stimulated, 500 pg/mL final; further: on the % scale 0 is the no-effect control and ±100 the full control effect; nearly all actives have a fitted effect of over 65% in size
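First, reporter cells (HEPG2 CAGA-GFP) rested 2 h at 37 degrees C. Next, compounds were pinned in and TGF-beta added to 500 pg/mL final. After 18 h, GFP was imaged per cell and summed per well.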
TDP1 cell noCPT: qHTS for Inhibitors of human tyrosyl-DNA phosphodiesterase 1 (TDP1): qHTS in cells in absence of CPT; DT40 Tdp1-/- hTDP1 cells, no CPT, ATP luminescence, 48 h; 420,000 compounds, 15% hits; AID 686978, 2013; Potency, µM (doses to about 46.2 µM), without a hit: at the top dose activity change, negative = growth inhibition, usual class: inhibitors; further: on the % scale 0 is the no-effect control and ±100 the full control effect; nearly all actives have a fitted effect of over 55% in size
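No-CPT arm: Tdp1-/-;hTDP1 DT40 cells (400/well) plus compounds, incubated ≥48 hr at 37 °C. Readout CellTiter-Glo luminescence.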
ATXN viability: reduces viability in counter-screen for ATXN expression inhibitors; S2 cells (HEK-293 line with an ATXN2-luciferase reporter) viability, CellTiter-Fluor protease fluorescence, 24 h; Potency, µM (doses to about 56.7 µM), most hits filed as cytotoxic; 400,000 compounds, 0.49% hits; AID 651635; further: nearly all actives have a fitted effect of over 40% in size
Numbers without * were called inactive; i = inactive; ? = inconclusive; / = no result shown; [ ] = remark or other dose. Compounds with a hit are over-represented: about 17% of the library has one in this group of screens. The call rests on the fitted dose curve; in most records, active means well fitted curve in the direction sought with a large enough effect; inconclusive means small, poorly fitted or top-dose-only effect, or another doubt; inactive means no such curve, though single readings can be large; an effect the other way counts as inactive or inconclusive. Potency means the concentration at half of the fitted maximal effect.

SMILES	HepG2 viability	ATXN2 expr inh	TDP1 cell CPT	TGFb SMAD3 inh	TDP1 cell noCPT	ATXN viability
Cc1ccc(NC(=O)Nc2ccccc2CC[N+](=O)[O-])cc1	9.8%	-15.0%[11.3 µM]	3.8%	17.6%	2.1%	i
CC(C)(C)c1ccc(NC(=O)COC(=O)C2(C)CC2(Cl)Cl)cc1 (configuration not stated)	-47.4%	-4.6%	?	-20.5%	23.1µM*	i
CC(=O)Nc1cc(C(=O)N2CCN(c3ccccc3)CC2C)cc2ncn(CCc3ccccn3)c12 (configuration not stated)	/	/	-10.8%[9.04 µM]	/	-13.6%	i
Cc1nc(Nc2n[nH]c3c2CN(C(=O)N[C@H](CN(C)C)c2ccccc2)C3(C)C)c2sccc2n1	/	17.2µM*	/	/	/	/
C[C@@H]1CN([C@@H](C)CO)C(=O)Cc2cc(NC(=O)Nc3ccc(C(F)(F)F)cc3)ccc2O[C@@H]1CN(C)S(=O)(=O)c1ccc(Cl)cc1	-43.5%	?	?	?	14.6µM*	?
Nc1cccc(N=[N+]([O-])c2cccc(N)c2)c1	-3.8%	35.8%	?	6.4%	-14.6%	i
c1ccc2c(N3CCCC3)nc(-c3ccncc3)nc2c1	-6.2%	-20.3%	?	0.6%	18.4µM*	i
CC(C)C[C@H]1CNC(=S)N1C[C@H]1CCCN1C[C@H](CC(C)C)N1C[C@H](Cc2ccccc2)N(CCc2ccccc2)C1=S	-23.3%	?	?	?	20.6µM*	?
OC(CNCCc1ccc(C(F)(F)F)cc1)COC(c1ccccc1)c1ccccc1 (configuration not stated)	-95.7%	28.2µM*	18.4µM*	?	?	?
COc1cccc(-n2c(SCC(N)=O)nnc2-c2ccncc2)c1	11.4%	-4.5%	-22.2%	-15.7%	-9.5%	i
CC(C)(C)NC(=O)C(c1ccncc1)N(C(=O)Cn1nnc(-c2ccc(F)cc2)n1)c1cccc(F)c1 (configuration not stated)	-4.9%	0.6%	14.9%	-20.7%	7.5%	i
O=C(NCC(c1cccnc1)N1CCN(c2ccc(F)cc2)CC1)c1ccco1 (configuration not stated)	-17.9%	0.0%	?	2.4%	16.4µM*	i
CCN(CC(=O)NCC1CCCO1)S(=O)(=O)c1ccc2ccccc2c1 (configuration not stated)	8.0%	-5.6%	20.1%	0.5%	-1.4%	i
COc1ccccc1N(CC(=O)Nc1cc(C)on1)S(=O)(=O)c1ccc(Cl)cc1	0.6%	4.6%	18.4µM*	?	18.4µM*	i
O=C(c1[nH]c(C(F)(F)F)nc1-c1ccccc1)N1CCc2ccccc2C1	-43.3%	0.8%	0.8%	-9.9%	-22.1%	i
COc1cc(OC)c(OC)cc1CN1CCC(n2cc(C(=O)N3CCCCC3)nn2)CC1	/	/	8.3%[9.04 µM]	/	-7.9%	i
COc1cc(C(=O)/C=C/c2cccnc2)c([N+](=O)[O-])cc1OC	-93.3%	12.6µM*	5.17µM*	?	5.8µM*	14.1µM*
COc1ccc2c(c1)CCc1cnc(-n3ncc(C(=O)NCC(C)(C)CN(C)C)c3C)nc1-2	/	/	4.9%[9.04 µM]	/	?	i
COc1ccc(OC)c(N(CC(=O)NCc2ccccc2)S(=O)(=O)c2ccccc2)c1	-5.2%	-4.3%	11.6µM*	5.7%	?	i
COc1ccc(NC(=O)N2CCCC(c3ccccc3)C2)cc1 (configuration not stated)	-2.5%	18.0%	-1.2%	-10.3%	-0.4%	i
CC(C)Cc1nc(NCCN2CCOCC2)c(C#N)c2c1COC(C)(C)C2	-11.6%	-10.3%	?	24.6%	18.4µM*	i
CCCCCCCCCCCCCCCCCCN(CCCCCCCCCCCCCCCCCC)c1ccc(/C=C/c2ccc(C=O)cc2)cc1	-3.8%	/	-8.7%	-16.3%	5.8%	/
CCCn1c(SCc2nc(-c3ccc(OC)c(OC)c3)no2)nnc1-c1ccccc1	-23.6%	-18.5%	?	-26.4%	18.4µM*	?
Cn1cnnc1SCc1ccc(C(=O)N=Nc2c(O)n(Cc3ccc(Cl)cc3)c3ccccc23)cc1	5.9%	?	20.6µM*	?	10.3µM*	?
CC(=O)Nc1ccc(-c2ccnc3c2CC(C(=O)NCc2ccc(N4CCN(C)CC4)cc2)O3)cc1 (configuration not stated)	-7.2%	10.6%	?	16.5%	?	i
SMILES	HepG2 viability	ATXN2 expr inh	TDP1 cell CPT	TGFb SMAD3 inh	TDP1 cell noCPT	ATXN viability
N#CC(C(=S)Nc1ccccc1)c1nc2ccccc2[nH]1 (configuration not stated)	-22.5%	/	5.17µM*	?	5.17µM*	?
CCn1cc(/C=C/C(=O)Nc2c(C)nn(Cc3ccccc3)c2C)cn1	13.3%	-16.2%	?	-15.0%	9.2µM*	?
Cc1cccc(CCNC(=O)C2CCC(CNS(=O)(=O)c3c(C)cc(C)cc3C)CC2)c1 (configuration not stated)	-24.4%	/	?	-18.6%	16.4µM*	/
Cc1ccc(-c2ccc(C)c(N)c2C)c(C)c1N	-31.9%	-21.0%	-26.2%	-14.6%	-19.8%	i
COc1cccc(/C=N/NC(=O)CNC(=O)/C=C\c2ccccc2)c1O	-17.2%	/	?	?	2.06µM*	i
COc1ccc(OC)c(NC(=O)CSC2=Nc3ccccc3C3=NC(CCC(=O)NCCc4ccccc4)C(=O)N23)c1 (configuration not stated)	-1.5%	/	?	5.4%	?	/
Cc1c(NC(=O)c2ccccc2F)cccc1-c1nc2cccnc2s1	-5.6%	/	-27.5%	-11.5%	-25.0%	/
COc1ccc(OC)c(CCNC(=O)CCc2cn(C)c3ccccc23)c1	-17.2%	?	-27.9%	-4.4%	?	?
COc1cc(-c2nnn(Cc3ccccc3C)n2)cc(OC)c1OC	-17.4%	/	?	0.6%	20.6µM*	i
Cc1cc(C)c2c(=O)cc(C(=O)Nc3ccccc3C(F)(F)F)oc2c1	0.2%	9.9%	0.0%	-4.1%	-18.4%	i
Cc1cccc2c1NC(=O)C2(O)N1CCCC(C)C1 (configuration not stated)	2.3%	10.4%	-1.5%	4.9%	1.0%	i
COc1cc(OC)c(NC(=O)Nc2cccc(OCc3cc(=O)n4ccccc4n3)c2)cc1Cl	-17.0%	/	18.4µM*	-29.3%	13µM*	/
Cc1nc2ccccc2n1Cc1ccc(Br)cc1	-11.8%	?	5.8µM*	-32.6%	6.51µM*	i
CCCCn1cc2c(c1-c1ccc(Cl)cc1)c(=O)n(C)c(=O)n2C	-15.9%	/	?	?	14.6µM*	/
CCN1CCN(CCNC(=O)C2CCCN(Cc3nc(-c4cccc(Cl)c4)oc3C)C2)CC1 (configuration not stated)	-39.3%	-17.8%	20.6µM*	-15.6%	16.4µM*	?

From PubChem
